Data as given in PubChem BioAssay (NCATS).
Activity calls are given as the source filed them. The call rests on the fitted dose curve; in most records, active means well fitted activation curve with a large enough effect; inconclusive means small, poorly fitted or top-dose-only effect; inactive means flat fitted curve, though single readings scatter.

Assay: Confirmation and Secondary Assay for Modulators of Hemoglobin Beta Chain Splicing at IVS2 654 locus (AID 910);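 further: HeLa cells stably carrying EGFP split by mutant beta-globin IVS2-654 intron; per-well total GFP intensity by laser scanning cytometry after 2-day treatment; % of control where 0% means no effect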
Conditions: HeLa EGFP-654 splicing reporter, GFP fluorescence, 48 h; series mostly up to 46.1 µM; activation (splicing correction): at the top concentration
In short: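 Readout: per-well total peak green fluorescence (488 nm ex, 500–520 nm em) from objects 5–250 µm, reflecting correct splicing of an EGFP-654 reporter. Compounds were applied for 2 days at 37 °C to overnight-plated HeLa EGFP-654 cells; controls were DMSO and 500 nM IVS2-654 PNA.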

Activation (splicing correction), inactive:
COc1cc2c(c(OC)c1OC)-c1ccc(OC)c(=O)cc1C(NC(C)=O)CC2 (centres undefined) -7.01%, CC(=O)[C@]1(O)CCC2C3CC(C)C4=CC(=O)C=CC4(C)[C@@]3(F)C(O)C[C@]21C (some centres undefined) -1.29%, CC1(C)C(=O)C=C[C@]2(C)C1CC(=O)[C@]1(C)C2CC[C@@]2(C)C(c3ccoc3)OC(=O)C3O[C@@]321 (some centres undefined) -6.68%, CC(=O)N1CCN(c2ccc(OCC3CO[C@@](Cn4ccnc4)(c4ccc(Cl)cc4Cl)O3)cc2)CC1 (some centres undefined) -4.91%, C=C1c2c(Cl)ccc(O)c2C(O)=C2C(=O)[C@]3(O)C(O)=C(C(N)=O)C(=O)C(N(C)C)C3C(O)C12 (some centres undefined) -7.93%, OC1C=C2CCN3Cc4cc5c(cc4C(C1O)C23)OCO5 (centres undefined) 3.72%, CC(C)(C)NCC(O)COc1cccc2c1CC(O)C(O)C2 (centres undefined) -2.52%, CCOC(=O)C1=C[C@@]2(CC)CCCN3CCc4c(n1c1ccccc41)C32 (some centres undefined) 3.6%, CC1CC2C3CC(F)C4=CC(=O)C=C[C@@]4(C)[C@@]3(F)C(O)C[C@]2(C)[C@]1(O)C(=O)COC(=O)C(C)(C)C (some centres undefined) -1.46%, CN1C2CC(OC(=O)C(CO)c3ccccc3)C[C@@H]1[C@H]1OC21 (some centres undefined) 3.6%, CNC(C)C1CC[C@H](N)[C@@H](OC2C(N)C[C@H](N)[C@@H](OC3OC[C@](C)(O)C(NC)[C@H]3O)C2O)O1 (some centres undefined) 3.34%, CC1CC[C@@]2(C(=O)O)CC[C@]3(C)C(=CCC4[C@@]5(C)CCC(O)C(C)(C)C5CC[C@@]43C)C2C1C (some centres undefined) -1.02% [at 38.3 µM], CC(CCC(=O)O)C1CCC2C3CC[C@H]4CC(O)CC[C@@]4(C)C3CC[C@@]12C (some centres undefined) -6.74%, Nc1ncn(C2OC(CO)C(O)C2O)c(=O)n1 (centres undefined) -5.89%
